# Screening data from PubChem.
# CHRM1 agonist: human M1 muscarinic receptor agonists, primary screen, Fluo-8 calcium fluorescence, CHO-K1 cells, HTS | Muscarinic acetylcholine receptor M1 (Homo sapiens), P11229 | CHO-K1 hM1, agonist mode; 0% DMSO, 100% acetylcholine EC100 | activation, % at 3 µM | 360,000 compounds, 0.33% hits | AID 588814, 2011;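 active = activation above the run's mean compound activation plus 3 SD, cut at about 16% in these data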;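 note: peak over basal fluorescence ratio within a 140 s kinetic read after compound addition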
# Target sequence (P11229 whole entry, looked up): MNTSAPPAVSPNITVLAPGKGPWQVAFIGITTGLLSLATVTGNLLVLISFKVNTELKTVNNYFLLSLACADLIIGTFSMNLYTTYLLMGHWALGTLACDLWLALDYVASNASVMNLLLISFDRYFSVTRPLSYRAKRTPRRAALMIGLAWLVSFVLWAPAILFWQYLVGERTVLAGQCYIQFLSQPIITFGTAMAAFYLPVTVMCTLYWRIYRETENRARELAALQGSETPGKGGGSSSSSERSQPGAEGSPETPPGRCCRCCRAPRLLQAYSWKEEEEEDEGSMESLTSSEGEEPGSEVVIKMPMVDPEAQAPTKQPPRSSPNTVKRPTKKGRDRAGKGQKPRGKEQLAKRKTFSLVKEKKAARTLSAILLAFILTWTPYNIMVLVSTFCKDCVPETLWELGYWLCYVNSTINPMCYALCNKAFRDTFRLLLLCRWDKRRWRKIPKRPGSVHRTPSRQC
# CHRM1 PAM: human M1 muscarinic receptor positive allosteric modulators, primary screen, CHO-K1 cells, Fluo-8 calcium fluorescence, 1536-well | Muscarinic acetylcholine receptor M1 (Homo sapiens), P11229 | 360,000 compounds, 0.088% hits | CHO-K1 hM1, ACh EC20; 0% = ACh EC20, 100% = maximal ACh | activation, % at 3 µM; in the data active = activation above about 19%, passing the limit was not always enough
# CHO-K1 Ca ag: counter-screen for M1 agonists: effect in parental CHO-K1 cells; Fluo-8 calcium fluorescence; scaled to maximal ATP response, vehicle zero; activation, % at 3 µM; 360,000 compounds, 0.48% hits; in the data active = activation above about 15%;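 note: untransfected CHO-K1 host cells lacking M1 receptor as counterscreen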
# CHO-K1 Ca antag: counter-screen for M1 antagonists: effect in parental CHO-K1 cells. AID 602250. 360,000 compounds, 0.6% hits. ATP-induced calcium, Fluo-8 fluorescence. inhibition, % at 3 µM;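 active = inhibition above a per-plate cutoff, the plate's mean sample inhibition plus 3 SD, cut at about 24% in these data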;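 note: 0% = DMSO plus EC80 ATP and 100% = DMSO alone without ATP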
# M1 PAM parental: nonselective calcium activators in parental CHO-K1 cells, primary screen, counter-screen for M1 PAM project, cell-based, Fluo-8 calcium fluorescence, full deck, 1536-well | ATP EC20; 0% at ATP EC20, 100% at ATP max | activation, % at 3 µM | 360,000 compounds, 0.02% hits;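 active = activation above the run cutoff, the mean activation of all test compounds plus 3 SD, cut at about 40% in these data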;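 note: peak over basal fluorescence ratio in a 140 s read after ATP addition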
# M1 antag: human M1 muscarinic receptor antagonists, primary screen, CHO-K1 cells, Fluo-8 calcium fluorescence, 1536-well; Muscarinic acetylcholine receptor M1 (Homo sapiens), P11229; CHO-K1 hM1, ACh EC80 antagonist; inhibition, % at 3 µM; 360,000 compounds, 1.3% hits;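 active = percent inhibition above its own plate's cutoff, namely the mean of that plate's compound wells plus 3 SD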;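 note: peak over basal fluorescence ratio during 140 s after agonist addition; 0% = ACh EC80 plus DMSO and 100% = DMSO alone without agonist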
# The depositor's hits bear a star; . = no result given. Compounds with a hit are over-represented: about 2.3% of the library has one in this group of screens.
SMILES,CHRM1 agonist,CHRM1 PAM,CHO-K1 Ca ag,CHO-K1 Ca antag,M1 PAM parental,M1 antag
O=C(CNC(=O)c1ccccc1F)N/N=C/c1cn[nH]c1-c1ccccc1,-10,-30,2,0,16,41*
O=c1oc2c(O)cccc2cc1-c1nc2ccccc2[nH]1,18*,-9,13,11,-8,10
CS(=O)(=O)N(CC(=O)NCCC1=CCCCC1)C1CCCCC1,-1,4,0,-4,7,-4
Cc1ccc(C)c2sc(N3CCN(C(=O)c4ccc([N+](=O)[O-])o4)CC3)nc12,-3,0,0,21,-35,0
COc1ccc(C(=O)NC(=S)Nc2ccc3[nH]c(=O)[nH]c3c2)c(OC)c1,-1,6,0,-8,-12,-9
Cc1cccc(NS(=O)(=O)c2cccc(C(=O)NCC(c3ccco3)N3CCCCC3)c2)c1 (centres undefined),-7,-3,1,1,-21,6
CCOc1ccc(CCNC(=O)C(C)N2C(=O)CC(C)(C)Sc3ccccc32)cc1 (centres undefined),0,10,1,-7,10,-4
Cc1ccc(CNC(=O)C2COc3ccccc3O2)cc1 (centres undefined),-2,1,0,-12,7,9
CN1C[C@@H]2[C@@H]3C(=O)N(C)C(=O)[C@@H]3[C@](C)(C1=O)N2C(=O)c1ccc(Br)cc1,-3,7,1,-4,15,-7
COc1ccc(CCC(C)NC2C3CC4CC(C3)CC2C4)cc1 (centres undefined),-7,-22,1,4,-4,99*
Cc1ccc(CN(C)C(=O)C2CCC(=O)N(C3CCCCCC3)C2)cc1 (centres undefined),-5,-8,2,-17,1,-7
CCN(CC)C1CCN(Cc2c(C(=O)N3CCCCCCC3)nc3ccc(Cl)cn23)C1 (centres undefined),-6,-12,0,1,-24,32*
CCC(=O)NCCc1nc2cc(NC(=O)c3ccccc3Cl)ccc2n1C,3,30*,1,-10,5,-24
CC(C)Oc1ccc(S(=O)(=O)N2CCOCC2)cc1NC(=O)C1CCCCC1,-2,7,1,-30,16,-11
O=C(c1cc(Br)c(Br)s1)N1CCN(c2ccccn2)CC1,-5,-15,3,6,-8,39*
COc1ccc(-c2n[nH]c(=S)n2-c2ccc3c(c2)OCCO3)cc1,-5,5,0,-5,15,-5
Cc1cc(CSc2ccccc2)ccc1NC(=O)c1ccc(Cl)c([N+](=O)[O-])c1,-5,0,-1,28*,6,-10
CCC(C(=O)OC)n1cnc2c(nnn2-c2ccc(C)cc2)c1=O (centres undefined),0,17,2,6,-9,-20
CN(C)C1=NC[C@H](Cc2ccccc2)N1CCCCc1ccccc1,-9,-23,2,-17,13,34*
O=C(Nc1cccc(C(=O)Nc2cccc(Br)c2)c1)c1ccccc1,3,-8,8,25*,-20,0
O=C(CSc1nnc2n1CCCN2)c1ccc(Cl)cc1,-6,4,0,-1,19,1
CN(C)c1nc(N)c2nccnc2n1,-2,5,2,-2,23,-5
COc1ccccc1N1CCN(CC(=O)Nc2ccccc2C(=O)NCCc2ccccc2)CC1,-1,-8,4,6,19,29*
CCN(CC(=O)Nc1c(F)cccc1F)C(=O)c1cc(-c2cccs2)nn1-c1ccccc1,-1,-17,7,7,-12,36*
CSc1ccc(C(O)c2ncc(-c3cccc(F)c3)[nH]2)cc1 (centres undefined),4,12,1,9,3,-15
